In PubChem BioAssay (EPA / NIEHS):
“And” between values parts separate entries of the source, which are not always exact repeats. Equal values may be shown once. A structure can be active in one record and inactive in another. The source made the active and inactive calls. Rule for the calls: active = hit-call score of the fitted dose curve at least 0.9, where 1 is the maximum; inactive = score below 0.9.

read-out: CYP2E1 (gene 1571); assay: LTEA_HepaRG_CYP2E1: Life Technologies and Expression Analysis (LTEA) Assay for CYP2E1 using HepaRG (AID 2283485); settings: mRNA level, 48 h; actives raise or lower the signal
Method: LTEA_HepaRG is a cell based, multiplexed-readout assay that uses HepaRG, a human liver cell line, with measurements taken at 48 hours after chemical dosing on a 96-well plate.LTEA_HepaRG_CYP2E1 is one of 102 assay component(s) measured in the LTEA HepaRG cell culture assay. It is a marker of NR mediated metabolism.Data from the assay component LTEA_HepaRG_CYP2E1 was analyzed into 1 endpoint. This assay endpoint, LTEA_HepaRG_CYP2E1, was analyzed with bidirectional fitting relative to DMSO as the negative control and baseline of activity. Using a type of inducible reporter, measures of mRNA induction for gain or loss-of-signal activity can be used to understand regulation of transcription factor activity. To generalize the intended target to other relatable targets, this assay endpoint is annotated to the cyp intended target family, where the subfamily is xenobiotic metabolism.
A total of 1060 chemcials from the ToxCast library were tested in eight-point concentration-response experiments. Cell culture and cytotoxicity assays were conducted at Thermo Fisher Scientific's Custom Services facility (Madison, WI). A single lot of human HepaRG cells (Thermo Fisher Scientific, Frederick, MD) was used for the cell culture experiments. 96-well format collagen type I coated plates of human HepaRG cells were prepared using established methods. Briefly, cryopreserved HepaRG cells were thawed, plated at a density of approximately 100,000 cells/well in HepaRG Thaw, Plate, and General Purpose media (HPRG770, Thermo Fisher Scientific), and incubated for 48 hours. 0.5% DMSO was selected as vehicle control to balance the requisite need of DMSO in HepaRG cultures to maintain differentiation (for example, baseline metabolism, proportions of hepatocytes vs. cholangiocytes), while enabling further hepatic receptor pathway activation (for example, PXR and CAR) in response to chemical exposure. 48 hours after plating, the culture medium was replaced with HepaRG Serum-Free Incudtion Media. Cells were exposed to each test chemical in duplicate and maintained in CO2 incubators for another 48 hours. Chemical plates were thawed to room temperature and 200x concentrations of treatment groups were prepared. 8-point conentration-reponse curves were made with the highest exposure at 100 uM, followed by half-log dilutions, all in 0.5% DMSO. Each test plate contained variouse controls, induction positive controls (1mM phenobarbital), cytotoxicity positive controls ([…] aflatoxin B1), vehicle controls (0.5% DMSO), and total lysis controls (0.5% DMSO). Cell morphology images were taken using an Essen IncuCyte FLR automated microscope, with six 96-well plates imaged in about 24 minutes. Images were captured and exported and JPEG files. Spent culture media was transfered to black-well plates for the LDH assay, and remaining media was sorted at -80 C for later use. Cells were treated with RLT buffer and frozen until shipped for gene expression analysis. Total RNA was isolated from the cell suspension in 75 uL of Buffer RLT (Qiagen, Germantown, MD 20874) by Quintiles/Expression Analysis (Durham, NC) using a custom isolation procedure. Total RNA from each plate well was transferred to a preamplification plate. Fluidigm's 96.96 Dynamic ArrayTM (Fluidigm, Amsterdam, the Netherlands) technology was used for gene expression analyses by quantitative reverse transcription polymerase chain reaction (qRT-PCR, performed by Quintiles/Expression Analysis, Durham, NC)89. Standard TaqManTM Assays (Applied Biosystems/ThermoFisher Scientific, Foster City, CA) were used to assess the expression of 93 genes selected based on their selectivity and sensitivity to important hepatic receptors known to be modulated by environmental chemicals; importance in human hepatocyte functionality; and hepatotoxicity. […]

| Structure (SMILES) | AC50 | outcome |
| --- | --- | --- |
| O=C(O)c1nc(Cl)ccc1Cl | 17.6 µM (active) | inactive |
| COC(=O)c1ccccc1C(=O)OC | – | inactive |
| COC(=O)C=C(C)OP(=O)(OC)OC | – | inactive |
| COc1cnc(OC)n2nc(NS(=O)(=O)c3c(OCC(F)F)cccc3C(F)(F)F)nc12 | 30.2 µM (active) | – |
| Oc1ccccc1-c1ccccc1 | – | inactive |
| CC1=C(C(=O)Nc2ccccc2)SCCO1 | 74.5 µM (active) | – |
| CCNc1nc(Cl)nc(NC(C)C)n1 | 16.6 µM (active) | – |
| CS/C(C)=N/OC(=O)N(C)SN(C)C(=O)O/N=C(\C)SC | 9.92 µM (active) | – |
| CCCCOC(=O)c1ccccc1C(=O)OCCCC | – | inactive |
| COP(N)(=O)SC (stereo not given) | – | inactive |
| CCOC(=O)C(Cl)Cc1cc(-n2nc(C)n(C(F)F)c2=O)c(F)cc1Cl (stereo not given) | – | inactive |
| Cc1c(F)c(F)c(COC(=O)C2C(/C=C(\Cl)C(F)(F)F)C2(C)C)c(F)c1F (stereo not given) | 72.3 µM (active) | – |
| COC(=O)C(C)Oc1ccc(Oc2ccc(Cl)cc2Cl)cc1 (stereo not given) | 50 µM (active) | – |
| CC(C)(C)c1ccc(CSc2cnn(C(C)(C)C)c(=O)c2Cl)cc1 | 1.48 µM (active) | – |
| CNC(=O)ON=CC(C)(C)SC | – | inactive |
| CN(C)C(=S)SSC(=S)N(C)C | – | inactive |
| C#CCOS(=O)OC1CCCCC1Oc1ccc(C(C)(C)C)cc1 (stereo not given) | 22.6 µM (active) | – |
| OC(c1ccc(Cl)cc1)(c1cncnc1)c1ccccc1Cl (stereo not given) | 46.7 µM (active) | – |
| COC(=O)N(OC)c1ccccc1COc1ccn(-c2ccc(Cl)cc2)n1 | 34.1 µM (active) | – |
| CCc1nn(C)c(C(=O)NCc2ccc(C(C)(C)C)cc2)c1Cl | 0.507 µM (active) | – |

| Structure (SMILES) | AC50 | outcome |
| --- | --- | --- |
| N#Cc1cc(Br)c(O)c(Br)c1 | 17.1 µM (active) | – |
| CO/C=C(/C(=O)OC)c1ccccc1Oc1cc(Oc2ccccc2C#N)ncn1 | 34.6 µM (active) and 50 µM (active) and 33.2 µM (active) | – |
| CC(C)Oc1cc(-n2nc(C(C)(C)C)oc2=O)c(Cl)cc1Cl | 30.8 µM (active) | – |
| N#Cc1nn(-c2c(Cl)cc(C(F)(F)F)cc2Cl)c(N)c1S(=O)C(F)(F)F (stereo not given) | 12.9 µM (active) | – |
| N#CC(CCc1ccc(Cl)cc1)(Cn1cncn1)c1ccccc1 (stereo not given) | 27.3 µM (active) | – |
| CCON=C(CC)C1=C(O)CC(c2c(C)cc(C)cc2C)CC1=O (stereo not given) | 43.6 µM (active) | – |
| CCCCNC(=O)n1c(NC(=O)OC)nc2ccccc21 | – | inactive |
| O=C(O)COc1nc(Cl)c(Cl)cc1Cl | – | inactive |
| C=CCC1=C(C)C(OC(=O)C2C(C=C(C)C)C2(C)C)CC1=O (stereo not given) | 70.6 µM (active) and 76.7 µM (active) and 60.9 µM (active) | – |
| CNC(=S)S | – | inactive |
| C=CC1(C)OC(=O)N(c2cc(Cl)cc(Cl)c2)C1=O (stereo not given) | 40.1 µM (active) | – |
| O=C(Nc1ccccc1)Nc1ccnc(Cl)c1 | 25.4 µM (active) | – |
| COc1nc(NC(C)C)nc(NC(C)C)n1 | 37 µM (active) | – |
| C=CCC1=C(C)[C@@H](OC(=O)[C@@H]2[C@@H](C=C(C)C)C2(C)C)CC1=O | 62.1 µM (active) | – |
| Fc1ccc(Oc2ccnc3cc(Cl)cc(Cl)c23)cc1 | 77.7 µM (active) | – |
| Cc1cc(Cl)ccc1OCC(=O)O | 30.9 µM (active) | – |
| CCCCNC(=O)OCC#CI | – | inactive |
| CCOc1cc(Oc2ccc(C(F)(F)F)cc2Cl)ccc1[N+](=O)[O-] | 24.8 µM (active) | – |
| CCCN(CCC)c1c([N+](=O)[O-])cc(S(N)(=O)=O)cc1[N+](=O)[O-] | 15.6 µM (active) and 12.9 µM (active) and 20.1 µM (active) | – |
